# Measurements from the supplement of paper PMC8728848.
# The sample as a whole holds a higher share of the strongest signals than the screen did.
# B1: GroEL (Clostridium difficile), Q18CT5 (protein)
# chain: MAKEIKFSEETRRALEAGVNKLADTVKVTLGPKGRNVILDKKFGSPLITNDGVTIAKEIELEDRFENMGAQLVKEVATKTNDVAGDGTTTATVLAQAIIREGLKNVTAGANPILLRKGIQKAVTVAVEELKNQSRIVETQEAISQVASISAGDEEVGKLIAEAMEIVGKDGVITVEESQTMNTELDAVEGMQFDRGFVSAYMVTDVDKMEAVLNDPYILITDKKISNIQELLPVLEQIVQQGKKLLIIAEDVEGEALSTLVVNKLRGTFDVVAVKAPGFGDRRKEMLQDIAILTGAQVISEELGYDLKEADLSMLGRASSVKVTKESTTIVDGSGDKKAIEDRVTQIKHQVEQTTSDFDREKLMERLAKLAGGVAVVKVGAATEVELKERKLRIEDALNATRAAVEEGIVAGGGTAFVSVIPAIGTLIESLEGEVKLGAQIVKKALEEPLRQIAINAGLEGAVIVQNVVNSEAETGFDALNEKYVNMIEAGIVDPTKVSRSALQNAASIASTFLTTEAAVADLPEKEDAGMPGMGGGMPGMM
# Experiments:
# Test in all cases: glycan array binding signal (z-score within array); higher = stronger binding
# Conditions in all cases: glycan notation: IUPAC condensed, linker removed
# [1] = molecular target: Fuc(a1-2)Gal(b1-3)GalNAc(a1-3)[Fuc(a1-2)]Gal(b1-4)GlcNAc
# Summary of the method: (§1)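 Arrays were curated from the Consortium for Functional Glycomics database, 3228 in total, and kept only where the protein sequence was available. Binding is expressed as a within-array Z-score. This score was averaged across arrays of the same protein sequence at different concentrations or buffers and across linkers, and negative values can be read as non-binding.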
# [2] = molecular target: Fuc(a1-2)Gal(b1-3)GlcNAc(b1-2)Man(a1-3)[Fuc(a1-2)Gal(b1-3)GlcNAc(b1-2)Man(a1-6)]Man(b1-4)GlcNAc(b1-4)GlcNAc
# Summary of the method: as §1
# [3] = molecular target: Fuc(a1-2)Gal(b1-4)GlcNAc(b1-2)Man(a1-3)[Fuc(a1-2)Gal(b1-4)GlcNAc(b1-2)Man(a1-6)]Man(b1-4)GlcNAc(b1-4)GlcNAc
# Summary of the method: as §1
# [4] = molecular target: Fuc(a1-2)Gal(b1-4)GlcNAc(b1-3)Gal(b1-4)GlcNAc(b1-3)Gal(b1-4)GlcNAc
# Summary of the method: as §1
# [5] = molecular target: Fuc(a1-2)Gal6S(b1-3)GlcNAc6S
# Summary of the method: as §1
# [6] = molecular target: Gal(a1-3)Gal(b1-4)[Fuc(a1-3)]GlcNAc(b1-2)Man(a1-3)[Gal(a1-3)Gal(b1-4)[Fuc(a1-3)]GlcNAc(b1-2)Man(a1-6)]Man(b1-4)GlcNAc(b1-4)GlcNAc
# Summary of the method: as §1
# Gal(a1-4)Gal(b1-4)Glc = molecular target: Gal(a1-4)Gal(b1-4)Glc
# Summary of the method: as §1
# [7] = molecular target: Gal(a1-4)Gal(b1-4)GlcNAc(b1-2)Man(a1-3)[Gal(a1-4)Gal(b1-4)GlcNAc(b1-2)Man(a1-6)]Man(b1-4)GlcNAc(b1-4)GlcNAc
# Summary of the method: as §1
# Gal(b1-3)Gal(b1-4)GlcNAc = molecular target: Gal(b1-3)Gal(b1-4)GlcNAc
# Summary of the method: as §1
# [8] = molecular target: Gal(b1-3)GalNAc(a1-3)[Fuc(a1-2)]Gal(b1-4)Glc
# Summary of the method: as §1
# Gal(b1-4)Glc6S = molecular target: Gal(b1-4)Glc6S
# Summary of the method: as §1
# [9] = molecular target: Gal(b1-4)GlcNAc(b1-2)Man(a1-3)[Gal(b1-4)GlcNAc(b1-2)Man(a1-6)]Man(b1-4)GlcNAc(b1-4)GlcNAc
# Summary of the method: as §1
# [10] = molecular target: Gal(b1-4)GlcNAc(b1-2)[Gal(b1-4)GlcNAc(b1-4)]Man(a1-3)[Gal(b1-4)GlcNAc(b1-2)Man(a1-6)]Man(b1-4)GlcNAc(b1-4)GlcNAc
# Summary of the method: as §1
# [11] = molecular target: Gal(b1-4)GlcNAc(b1-2)[Gal(b1-4)GlcNAc(b1-6)]Man(a1-6)[GlcNAc(b1-4)][Gal(b1-4)GlcNAc(b1-2)[Gal(b1-4)GlcNAc(b1-4)]Man(a1-3)]Man(b1-4)GlcNAc(b1-4)[Fuc(a1-6)]GlcNAc
# Summary of the method: as §1
# [12] = molecular target: Gal(b1-4)GlcNAc(b1-3)Gal(b1-4)GlcNAc(b1-3)Gal(b1-4)GlcNAc(b1-2)Man(a1-3)[Gal(b1-4)GlcNAc(b1-3)Gal(b1-4)GlcNAc(b1-3)Gal(b1-4)GlcNAc(b1-2)Man(a1-6)]Man(b1-4)GlcNAc(b1-4)[Fuc(a1-6)]GlcNAc
# Summary of the method: as §1
# [13] = molecular target: Gal(b1-4)GlcNAc(b1-3)Gal(b1-4)GlcNAc(b1-3)Gal(b1-4)GlcNAc(b1-2)[Gal(b1-4)GlcNAc(b1-3)Gal(b1-4)GlcNAc(b1-3)Gal(b1-4)GlcNAc(b1-6)]Man(a1-6)[Gal(b1-4)GlcNAc(b1-3)Gal(b1-4)GlcNAc(b1-3)Gal(b1-4)GlcNAc(b1-2)Man(a1-3)]Man(b1-4)GlcNAc(b1-4)[Fuc(a1-6)]GlcNAc
# Summary of the method: as §1
# [14] = molecular target: Gal(b1-4)GlcNAc(b1-3)Gal(b1-4)GlcNAc(b1-3)Gal(b1-4)GlcNAc(b1-3)Gal(b1-4)GlcNAc(b1-3)Gal(b1-4)GlcNAc(b1-2)[Gal(b1-4)GlcNAc(b1-3)Gal(b1-4)GlcNAc(b1-3)Gal(b1-4)GlcNAc(b1-3)Gal(b1-4)GlcNAc(b1-3)Gal(b1-4)GlcNAc(b1-6)]Man(a1-6)[Gal(b1-4)GlcNAc(b1-3)Gal(b1-4)GlcNAc(b1-3)Gal(b1-4)GlcNAc(b1-3)Gal(b1-4)GlcNAc(b1-3)Gal(b1-4)GlcNAc(b1-2)Man(a1-3)]Man(b1-4)GlcNAc(b1-4)[Fuc(a1-6)]GlcNAc
# Summary of the method: as §1
# [15] = molecular target: Gal(b1-4)GlcNAc(b1-3)Gal(b1-4)GlcNAc(b1-6)[Gal(b1-3)]GalNAc
# Summary of the method: as §1
# [16] = molecular target: Gal(b1-4)GlcNAc(b1-3)Gal(b1-4)[Fuc(a1-3)]GlcNAc(b1-3)Gal(b1-4)[Fuc(a1-3)]GlcNAc
# Summary of the method: as §1
# [17] = molecular target: Gal(b1-4)GlcNAc(b1-3)GalNAc
# Summary of the method: as §1
# Gal3S(b1-3)GalNAc = molecular target: Gal3S(b1-3)GalNAc
# Summary of the method: as §1
# [18] = molecular target: Gal3S(b1-3)[Fuc(a1-4)]GlcNAc
# Summary of the method: as §1
# [19] = molecular target: Gal3S(b1-4)[Fuc(a1-3)]Glc6S
# Summary of the method: as §1
# Gal3S4S(b1-4)GlcNAc = molecular target: Gal3S4S(b1-4)GlcNAc
# Summary of the method: as §1
# Glc(b1-6)Glc = molecular target: Glc(b1-6)Glc
# Summary of the method: as §1
# [20] = molecular target: GlcNAc(a1-4)Gal(b1-4)GlcNAc(b1-3)Gal(b1-4)Glc
# Summary of the method: as §1
# GlcNAc(b1-3)Gal = molecular target: GlcNAc(b1-3)Gal
# Summary of the method: as §1
# [21] = molecular target: GlcNAc(b1-3)[GlcNAc(b1-4)][GlcNAc(b1-6)]GlcNAc
# Summary of the method: as §1
# [22] = molecular target: Man(a1-3)[Man(a1-6)]Man(a1-6)[Man(a1-3)]Man(b1-4)GlcNAc(b1-4)GlcNAc
# Summary of the method: as §1
# [23] = molecular target: Neu5Ac(a2-3)Gal(b1-3)GlcNAc(b1-2)Man
# Summary of the method: as §1
# [24] = molecular target: Neu5Ac(a2-3)Gal(b1-3)GlcNAc(b1-3)Gal(b1-3)GlcNAc
# Summary of the method: as §1
# [25] = molecular target: Neu5Ac(a2-3)Gal(b1-3)GlcNAc(b1-3)GalNAc
# Summary of the method: as §1
# [26] = molecular target: Neu5Ac(a2-3)Gal(b1-3)GlcNAc(b1-4)Gal(b1-4)Glc
# Summary of the method: as §1
# Neu5Ac(a2-3)Gal(b1-4)Glc = molecular target: Neu5Ac(a2-3)Gal(b1-4)Glc
# Summary of the method: as §1
# [27] = molecular target: Neu5Ac(a2-3)Gal(b1-4)GlcNAc(b1-2)Man
# Summary of the method: as §1
# [28] = molecular target: Neu5Ac(a2-3)Gal(b1-4)GlcNAc(b1-6)GalNAc
# Summary of the method: as §1
# Neu5Ac(a2-6)Gal(b1-4)Glc = molecular target: Neu5Ac(a2-6)Gal(b1-4)Glc
# Summary of the method: as §1
# [29] = molecular target: Neu5Ac(a2-6)Gal(b1-4)GlcNAc(b1-2)Man(a1-6)Man(b1-4)GlcNAc(b1-4)GlcNAc
# Summary of the method: as §1
# [30] = molecular target: Neu5Ac(a2-6)Gal(b1-4)GlcNAc(b1-2)Man(a1-6)[GlcNAc(b1-2)Man(a1-3)]Man(b1-4)GlcNAc(b1-4)GlcNAc
# Summary of the method: as §1
# [31] = molecular target: Neu5Ac(a2-6)Gal(b1-4)GlcNAc(b1-3)[Neu5Ac(a2-6)Gal(b1-4)GlcNAc(b1-6)]GalNAc
# Summary of the method: as §1
# [32] = molecular target: Neu5Ac(a2-8)Neu5Ac(a2-8)Neu5Ac(a2-3)[GalNAc(b1-4)]Gal(b1-4)Glc
# Summary of the method: as §1
# [33] = molecular target: Neu5Gc(a2-3)Gal(b1-4)[Fuc(a1-3)]GlcNAc
# Summary of the method: as §1
# [34] = molecular target: Neu5Gc(a2-6)Gal(b1-4)GlcNAc
# Summary of the method: as §1
# [35] = molecular target: Neu5Gc(a2-8)Neu5Gc(a2-3)Gal(b1-4)GlcNAc
# Summary of the method: as §1
binder,measurement,setting,value
B1,glycan array binding signal (z-score),[1],-0.541
same,glycan array binding signal (z-score),[2],3.73
same,glycan array binding signal (z-score),[3],2.28
same,glycan array binding signal (z-score),[4],0.143
same,glycan array binding signal (z-score),[5],-0.399
same,glycan array binding signal (z-score),[6],-0.924
same,glycan array binding signal (z-score),Gal(a1-4)Gal(b1-4)Glc,2.58
same,glycan array binding signal (z-score),[7],0.083
same,glycan array binding signal (z-score),Gal(b1-3)Gal(b1-4)GlcNAc,-0.843
same,glycan array binding signal (z-score),[8],3.31
same,glycan array binding signal (z-score),Gal(b1-4)Glc6S,0.425
same,glycan array binding signal (z-score),[9],0.454
same,glycan array binding signal (z-score),[10],2.79
same,glycan array binding signal (z-score),[11],-1
same,glycan array binding signal (z-score),[12],0.085
same,glycan array binding signal (z-score),[13],3.44
same,glycan array binding signal (z-score),[14],1.02
same,glycan array binding signal (z-score),[15],2.77
same,glycan array binding signal (z-score),[16],-1.13
same,glycan array binding signal (z-score),[17],-0.517
same,glycan array binding signal (z-score),Gal3S(b1-3)GalNAc,2.59
same,glycan array binding signal (z-score),[18],-0.243
same,glycan array binding signal (z-score),[19],3.51
same,glycan array binding signal (z-score),Gal3S4S(b1-4)GlcNAc,-0.674
same,glycan array binding signal (z-score),Glc(b1-6)Glc,3.22
same,glycan array binding signal (z-score),[20],0.659
same,glycan array binding signal (z-score),GlcNAc(b1-3)Gal,0.995
same,glycan array binding signal (z-score),[21],-0.786
same,glycan array binding signal (z-score),[22],3.99
same,glycan array binding signal (z-score),[23],-0.056
same,glycan array binding signal (z-score),[24],-0.917
same,glycan array binding signal (z-score),[25],0.139
same,glycan array binding signal (z-score),[26],2.65
same,glycan array binding signal (z-score),Neu5Ac(a2-3)Gal(b1-4)Glc,0.753
same,glycan array binding signal (z-score),[27],0.243
same,glycan array binding signal (z-score),[28],-0.601
same,glycan array binding signal (z-score),Neu5Ac(a2-6)Gal(b1-4)Glc,0.455
same,glycan array binding signal (z-score),[29],-0.426
same,glycan array binding signal (z-score),[30],-0.085
same,glycan array binding signal (z-score),[31],-1.37
same,glycan array binding signal (z-score),[32],-0.254
same,glycan array binding signal (z-score),[33],-0.437
same,glycan array binding signal (z-score),[34],1.41
same,glycan array binding signal (z-score),[35],-0.482
